ALR inh: human ALR oxidase inhibition via reduced H2O2 | P55789 | purified ALR, DTT oxidation, H2O2 HRP-luminol luminescence | inhibition, % (no concentration beside the values) | 290,000 compounds, 3.8% hits | AID 485317;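 active = mean replicate inhibition above about 79%, with every replicate also reaching it, limit read from the data; inconclusive = only one of the two criteria met; inactive = mean below limit and not every replicate reaching it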
Target sequence (P55789 whole entry, looked up): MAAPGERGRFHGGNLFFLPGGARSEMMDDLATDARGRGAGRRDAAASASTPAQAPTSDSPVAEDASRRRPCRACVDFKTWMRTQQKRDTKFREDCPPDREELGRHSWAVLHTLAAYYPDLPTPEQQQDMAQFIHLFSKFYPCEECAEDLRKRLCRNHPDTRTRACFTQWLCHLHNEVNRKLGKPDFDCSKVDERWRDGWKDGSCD
Efflux pump inh: inhibitors of Candida antifungal efflux pumps expressed in yeast | inhibition, % at 10 µM | AID 485275 | 330,000 compounds, 0.44% hits | S. cerevisiae Candida pump triplex, Nile Red efflux;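 active = plate passing quality check with inhibition over a set limit, or well fluorescence over plate mean plus 4 SD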;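 also: Nile Red retained in pooled yeast measured as flow cytometry median fluorescence; 0% = buffer negative control and 100% = Enniatin B positive control; higher means more Nile Red kept so more efflux inhibition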
VLA-4 inh: inhibition in a human VLA-4 binding assay. P13612. VLA-4 expressing cells, ligand binding flow cytometry. inhibition, % (about 7 µM as worked out from the volumes in the protocol). 330,000 compounds, 0.2% hits. AID 2557; in the data active = inhibition above about 50%
AHR act: human AHR activation; P35869; AHR-responsive luciferase reporter cells, luminescence; activation, % at 5 µM; 320,000 compounds, 2.5% hits; AID 2796; in the data active = activation above about 47%;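 also: 0% = vehicle wells and 100% = reference agonist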
Mot1-301 SUMO: SUMOylation pathway inhibition by Mot1-301 growth rescue; S. cerevisiae Mot1-301 growth rescue, ATP luminescence, 38.5C; percent above DMSO median, 100 means doubled; growth rescue, % at 18.8 µM; 320,000 compounds, 1% hits;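 active = every valid replicate shows activation above 250% relative to neutral control wells; inactive = the rest, any valid replicate at or below 250%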;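 also: OY570 slx delta 5 strain wells were the positive control but not used for scaling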
Bfl-1 A1 inh: inhibitors of the anti-apoptotic protein A1, read as caspase activation | MEF A1-2A-BIM cells, Caspase-Glo 3/7 luminescence, 3 h; percent of clofoctol response, vehicle zero | caspase activation, % (test concentration not listed) | 330,000 compounds, 0.066% hits | AID 2462;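 active = over half of replicate activation scores above 10%, or exactly half above 10 with the replicate mean above 10; inconclusive = replicate mean below 10 yet half the replicates above 10; inactive = over half of replicates below 10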
AHR act cf: confirmation of human aryl hydrocarbon receptor activators | shares compounds with AHR act | human cells, AHR-responsive luciferase reporter, luminescence | activation, % at 9 µM | 2,300 compounds, 87% hits | AID 2845; in the data active = activation above about 49%;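 also: HepG2 hepatoma cells carrying a DRE-driven firefly luciferase reporter; 0% = vehicle wells and 100% = reference agonist wells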
PXR counter: counter-screen for AHR activators: human PXR activators; cell-based PXR reporter, luciferase luminescence; shares compounds with AHR act; activation, % at 11.6 µM; 2,300 compounds, 88% hits; AID 434939; in the data active = activation above about 11%;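 also: human hepatoma DPX-2 cells expressing full-length human PXR; 0% = DMSO and 100% = reference agonist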
Target sequence (O75469 whole entry, looked up): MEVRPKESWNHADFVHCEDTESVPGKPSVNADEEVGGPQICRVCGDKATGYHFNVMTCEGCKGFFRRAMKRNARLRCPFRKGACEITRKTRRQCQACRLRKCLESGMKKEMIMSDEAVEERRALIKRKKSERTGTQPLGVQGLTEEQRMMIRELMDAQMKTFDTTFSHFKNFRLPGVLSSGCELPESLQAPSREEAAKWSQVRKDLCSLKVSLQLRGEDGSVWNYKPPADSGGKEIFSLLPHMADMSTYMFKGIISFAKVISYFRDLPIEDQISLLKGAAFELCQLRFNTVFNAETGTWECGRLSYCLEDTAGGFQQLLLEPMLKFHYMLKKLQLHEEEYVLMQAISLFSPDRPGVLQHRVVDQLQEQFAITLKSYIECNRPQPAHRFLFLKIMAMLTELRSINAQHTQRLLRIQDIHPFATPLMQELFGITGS
* marks the source's active call; other numbers are inactive results; ? = inconclusive; / = no result shown. Compounds with a hit are over-represented: about 7.2% of the library has one in this group of screens.

SMILES | ALR inh | Efflux pump inh | VLA-4 inh | AHR act | Mot1-301 SUMO | Bfl-1 A1 inh | AHR act cf | PXR counter
N#Cc1ccc(N2Cc3ccccc3C2=NC(=O)c2cccnc2Cl)cc1 | -10 | 0 | -7 | -6 | 6 | -3 | / | /
CC(=O)c1ccc(S(=O)(=O)N2CCC3(CC2)CC(=O)c2ccccc2O3)cc1 | -1 | 0 | 4 | -2 | 95 | 0 | / | /
S=c1nc2ccccc2c2nc(-c3ccccc3Br)[nH]n12 | / | 0 | -5 | 123* | 34 | 0 | 130* | 38*
COc1ccc(OC)c(Nc2nc(NCCO)c3ccccc3n2)c1 | 59 | 0 | 7 | 88* | -4 | -1 | 85* | 35*
c1ccc2nc3c(nc2c1)[nH]c1ccccc13 | -11 | 0 | 4 | 158* | 7 | -7 | 158* | 14*
C[C@H](c1ccccc1)n1nnc(COCc2ccccc2)c1C#CCOCc1ccccc1 | 7 | 0 | 0 | 6 | 0 | 1 | / | /
COc1cc(NC(=O)C(C)Oc2ccccc2)c(OC)cc1NC(=O)c1ccccc1 (centres undefined) | -16 | 0 | 3 | 82* | -15 | 0 | 100* | 14*
Cc1ccccc1CNC(=O)C1CCC(=O)N(C2CCCCCC2)C1 (centres undefined) | -2 | 0 | 5 | -1 | -8 | 0 | / | /
Cc1ccccc1C(=O)Nc1ccc(Br)c(C)n1 | 3 | 0 | -4 | 88* | 17 | -5 | 130* | 52*
CC(C)(C)CN1CCNC(=O)C1CC(=O)NCCc1ccccc1F (centres undefined) | -1 | 0 | 3 | -1 | -8 | -1 | / | /
COc1ccccc1C1CC(c2cccs2)=Nc2ccccc2S1 (centres undefined) | -7 | 0 | -3 | 102* | 0 | -1 | 93* | 55*
Nc1nc2ccc(C(=O)Nc3ccccc3)cc2s1 | 98* | 0 | 14 | 100* | 282* | 0 | 137* | 48*
N#C/C(=N\Nc1ccccc1F)c1nc(-c2ccccc2)cs1 | -6 | 0 | -23 | 4 | 13 | 0 | / | /
N#CCCN1C(=O)C2(OCCO2)c2ccccc21 | / | 0 | 7 | 0 | 11 | 1 | / | /
Cc1cnc(NC(=O)CCCc2nc3ccccc3s2)s1 | / | 0 | -10 | 271* | 8 | 1 | 41 | 134*
COc1cc(NC(=O)Nc2ccc(Cl)c(Cl)c2)c(C(=O)O)cc1OC | 17 | 0 | -1 | 9 | / | 0 | / | /
Cc1cccc(N2C(=O)CN=C2Nc2nc(C)cc(C)n2)c1 | -3 | 0 | 8 | 92* | 335 | 0 | 82* | 25*
Cc1nc(-c2ccc(C(F)(F)F)cc2)sc1C(=O)NN | -16 | 0 | -11 | 86* | -9 | -1 | 10 | 14*
CN=c1scc(C)n1/N=C/c1cc(Br)c(O)c(Br)c1 | / | 0 | 0 | 118* | -10 | 0 | 110* | 14*
Cc1ccc(OCC(=O)Nc2ccc(S(=O)(=O)N3CCCC3)cc2)cc1 | -2 | 0 | 21 | -1 | 250 | -1 | / | /
COc1ccc(S(=O)(=O)Nc2cccc3c2O[C@H](CN(C)S(=O)(=O)c2ccc(Cl)cc2)[C@H](C)CN([C@H](C)CO)C3=O)cc1 | 0 | 0 | 9 | 1 | 1 | -1 | / | /
Cc1cccc(Nc2ncnc3ccc(Br)cc23)c1 | / | 0 | 8 | 101* | 11 | 0 | 72* | 30*
Clc1cccc2sc(N3CCCCC3)nc12 | -6 | 0 | 13 | 1 | 1 | -3 | / | /
CCN(CC(=O)Nc1c(F)cccc1F)C(=O)C1CC(=O)N(c2ccc3c(c2)OCCO3)C1 (centres undefined) | 0 | 0 | 11 | -2 | -9 | -1 | / | /
CCOC(=O)/C(C#N)=C/c1cc2cc(C)c(C)cc2nc1Cl | 66 | 0 | -6 | 2 | -28 | -1 | / | /
SMILES | ALR inh | Efflux pump inh | VLA-4 inh | AHR act | Mot1-301 SUMO | Bfl-1 A1 inh | AHR act cf | PXR counter
COC(=O)c1cc(NC(=O)CN(c2ccccc2OC)S(=O)(=O)c2ccccc2)ccc1Cl | -5 | 0 | 12 | 4 | -6 | 0 | / | /
Cc1ccc(C(=O)Nc2ccc(Nc3ccccc3)cc2)cc1C | 16 | 0 | -8 | -5 | 46 | -1 | / | /
O=C(Nc1ccccc1)c1cc2ccccc2o1 | 0 | 0 | -2 | 93* | -21 | 0 | 68* | 21*
Cc1nnsc1C(=O)Nc1ccc(Cl)cc1 | -23 | 0 | 6 | 106* | -10 | -2 | 64* | 26*
Cc1cc(=O)nc2c3ccccc3n(C(C)C(=O)Nc3c(F)c(F)c(F)c(F)c3F)n12 (centres undefined) | 4 | 0 | -4 | 2 | 163 | -1 | / | /
NC(=Nc1ccccc1)NC(=O)c1nc(Cl)c(N)nc1N | 2 | 0 | 34 | 86* | 1 | -2 | 30 | 35*
COc1ccc(CNC(=O)Cc2cn(C)c3ccccc23)c(OC)c1 | 0 | 0 | 2 | 8 | -8 | 0 | / | /
COc1cc2ncnc(N[C@H](C)c3ccccc3)c2cc1OC | / | 0 | 0 | 9 | -10 | 0 | / | /
Cc1c(Cl)cccc1N1C(=O)CC(N(O)c2ccccc2)C1=O (centres undefined) | 52 | 0 | -14 | 2 | -25 | 0 | / | /
O=c1nc2c(-c3ccccc3F)n[nH]n2c2ccccc12 | -10 | 0 | -7 | 111* | -17 | -7 | 182* | 26*
O=C(Nc1ccc(F)cc1)c1nsc(Cl)c1Cl | 0 | 0 | -8 | 83* | 27 | 0 | 222* | 40*
CC(=O)Nc1ccc(S(=O)(=O)NC2(C(F)(F)F)C(=O)Nc3c2c(=O)[nH]c(=O)n3Cc2cccnc2)cc1 (centres undefined) | -15 | 0 | -19 | 0 | -5 | 0 | / | /
CCC(C)NC(=O)COC(=O)c1ccc(Cl)cc1O (centres undefined) | -4 | 0 | 0 | -1 | 133 | 0 | / | /
COc1ccccc1-c1nc2cc(Cl)ccc2c(=O)n1O | 4 | 0 | -6 | 6 | -15 | -1 | / | /
O=C(c1ccc(-c2ccc([N+](=O)[O-])cc2)o1)N1CCCCC1 | 1 | 0 | -1 | -5 | 3 | 0 | / | /
Cc1sc(NC(=O)c2ccc(Cl)s2)c(C(N)=O)c1C | 2 | 0 | 1 | 98* | 23 | 0 | 123* | 24*
CCCN(c1ccccc1F)S(=O)(=O)c1c[nH]c(C(=O)OC)c1 | -2 | 0 | 5 | 2 | 125 | 0 | / | /
Cc1c(NC(=O)c2ccco2)cccc1-c1nc2cccnc2s1 | -3 | 0 | -19 | 109* | 2 | 0 | 90* | 14*
COc1cccc(C(=O)Nc2ccc3c(c2)OCO3)c1OC | 1 | 0 | 37 | 103* | -19 | -8 | 54* | 70*
COc1ccc(OC)c(S(=O)(=O)N2Cc3ccccc3CC2C(=O)Nc2nccs2)c1 (centres undefined) | / | 0 | 3 | 84* | -21 | 1 | 60* | 135*

Screens: PubChem BioAssay, several laboratories
